Results published in PubChem BioAssay (NCI).
“And” between values parts separate entries of the source, which are not always exact repeats. Identical values can stand only once. The panel holds about 79,000 compounds, 15% with a hit somewhere; the sample as a whole holds those more often. No stated cut-off is given here; in the data, active means growth inhibition above about 70%; inactive means the rest.

Key:
[1] = NCI Yeast Anticancer Drug Screen. Data for the mec2-1 strain (AID 157); conditions: S. cerevisiae mec2-1 strain, hits give high values; at 50.0 µM unless noted
Outline: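 Cells of the genetically defined mec2-1 yeast strain are incubated with test compound. Inhibition of growth is calculated against vehicle-treated controls.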

[2] = NCI Yeast Anticancer Drug Screen. Data for the sgs1 mgt1 strain (AID 161);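 further: 0% = growth of cultures given vehicle only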; conditions: S. cerevisiae sgs1 mgt1 strain, hits give high values; at 50.0 µM unless noted
Outline: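 Mutant yeast exposed to compound; growth scored against vehicle-only wells.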

[3] = NCI Yeast Anticancer Drug Screen. Data for the cln2 rad14 strain (AID 165);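 further: 0% = growth equal to vehicle treated cultures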; conditions: S. cerevisiae cln2 rad14 strain, hits give high values; at 50.0 µM unless noted
Outline: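 The screen exposed genetically defined yeast (cln2 rad14) to test compounds and scored growth inhibition relative to vehicle-treated controls.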

[4] = NCI Yeast Anticancer Drug Screen. Data for the bub3 strain (AID 167); conditions: S. cerevisiae bub3 mutant strain, hits give high values; at 50.0 µM unless noted
Outline: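 Compounds were applied to a genetically altered yeast strain carrying a cell-cycle control defect. Growth inhibition was scored against vehicle-treated controls.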

[5] = NCI Yeast Anticancer Drug Screen. Data for the mlh1 rad18 strain (AID 175); conditions: S. cerevisiae mlh1 rad18 strain growth inhibition, hits give high values; at 50.0 µM unless noted
Outline: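 Compound-treated yeast growth, normalised to vehicle controls. Strain bears defined DNA repair mutations.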

[6] = NCI Yeast Anticancer Drug Screen. Data for the rad50 strain (AID 155);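 further: 0% = growth of vehicle-only cultures of the same strain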; conditions: S. cerevisiae rad50 strain growth inhibition, hits give high values; at 50.0 µM unless noted
Outline: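 Yeast carrying a defined DNA repair defect were exposed to test compounds, and growth was compared with vehicle-treated controls to give percent inhibition.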

Measured: growth inhibition

Cc1ccc(N2C(=O)CC(NC3CCCCC3)C2=O)cc1 (stereo not drawn)
inactive: [1] -3% | [2] -9.65% | [3] -2.2% | [4] -5.6% | [5] -2.7%

c1ccc2cnncc2c1
inactive: [1] -0.55% | [2] -11.8% | [3] 4.35% | [4] 11.7% | [5] 0.25%

NCCCOB(OCCCN)OCCCN
inactive: [1] -7.4% | [2] -17.1% | [3] -20.2% | [4] -2.45% | [5] -10.2%

CC1OC(n2cnc3c(NC(=O)c4ccccc4)ncnc32)C(O)C2OC12 (stereo not drawn)
inactive: [1] -3.05% | [2] 8.75% | [3] 13.4% | [4] 2.95% | [5] 14.8%

CCCCCCCCCCC1CC(=O)OC1=O (stereo not drawn)
inactive: [1] 14.7% | [2] 29.6% | [3] 9.45% | [4] 9.25% | [5] 8.3%

COCCN=Cc1ccc(N(C)C)cc1
inactive: [1] -4.8% | [2] -3.05% | [3] -26.4% | [4] 7.45% | [5] 3.7%

CN1NC(c2ccccc2)=C(C#N)C(=O)CC1c1ccccc1 (stereo not drawn)
inactive: [1] -2.5% | [2] 13.1% | [3] -1.4% | [4] 8.95% | [5] 10.2%

C=C(Br)CNC(=O)CCC(=O)NCC(=C)Br
inactive: [1] -11.8% | [2] -3.35% | [3] -5.9% | [4] -21.4% | [5] -57.7%

Clc1ccc(-c2cn3c(nc4ccccc43)c(-c3ccccc3)n2)cc1
inactive: [1] 1.4% | [2] -10.1% | [3] 2.35% | [4] -22.5% | [5] -16%

N#Cc1ccc(CC(=O)c2ccccc2)cc1
inactive: [1] 12.8% | [2] 0.45% | [3] -27.4% | [4] -0.75% | [5] 3.15%

COc1cc(C2NC(C(=O)O)CS2)cc(OC)c1OC (stereo not drawn)
inactive: [1] -14.7% | [2] 0.5% | [3] -19.1% | [4] -9.2% | [5] -5.85%

O=S1(=O)OCCOS(=O)(=O)C1C1c2ccccc2-c2ccccc21
inactive: [1] 2.95% | [2] 18.7% | [3] 7.6% | [4] -1.25% | [5] -32.3%

O=C1OC(=O)C2C(Cl)C(Cl)C12 (stereo not drawn)
inactive: [1] -7.2% | [2] 2.7% | [3] -37.6% | [4] -15.8% | [5] 3.4%

CCOC(=O)N1C(=O)C2C3C=CC(C2C1=O)C1C2C(=O)N(C(=O)OCC)C(=O)C2C31 (stereo not drawn)
inactive: [1] -3.15% | [2] -37.4% | [3] -0.55% | [4] -19.9% | [5] -37.6%

O=c1[nH][nH]c2ccccc12
inactive: [1] -11.3% | [2] 13.1% | [3] 13.9% | [4] 8.9% | [5] 12.2%

S=c1nc2ccccn2c(=S)n1-c1ccccn1
inactive: [1] 23.9% | [2] 27.4% | [3] 0.5% | [4] 24.5% | [5] 57.9%

S=C(S)Nc1cccc2ccccc12
inactive: [6] -14.4% and 11.2% | [1] -13.9% and -10.2% | [5] -16.2% and 14.3%

NNC(=O)Oc1cccc2ccccc12
inactive: [1] 19.3% | [2] 9.9% | [3] -4.4% | [4] 36.4% | [5] 42.5%

Nc1nc(N)c(CCCCc2ccccc2)c(Cc2ccccc2)n1
inactive: [1] -10.5% | [2] -2% | [3] -40% | [4] 3.7% | [5] -7.4%

CCC(O)(c1ccccc1)C(O)(CC)c1ccccc1 (stereo not drawn)
inactive: [1] 8.9% | [2] -2.05% | [3] 22.8% | [4] -13% | [5] 23.3%

Cc1cc(C)c2nccc(NCCCN(C)C)c2c1[N+](=O)[O-]
inactive: [1] 5% | [2] -1.8% | [3] 5.35% | [4] -10.8% | [5] -78.5%

N#CCN(CC#N)C1CC=CCC1N(CC#N)CC#N (stereo not drawn)
inactive: [1] 1% | [2] -30.2% | [3] -20.8% | [4] -21% | [5] -38.1%

CC1CCCCN1P(c1ccccc1)N1CCCCC1C (stereo not drawn)
inactive: [1] 16.9% | [2] 18.5% | [3] 24.1% | [4] 35% | [5] 22.7%
